Only some compounds are listed: those with a hit (about 3.7% of all), similar ones and a draw of the others.
tim23-1 inh = growth inhibitors of tim23-1 mutant yeast, primary screen, luminescence, uHTS; S. cerevisiae tim23-1 growth, BacTiter-Glo luminescence, 24 h; inhibition, % at 20 µM; 330,000 tested, 1.3% active;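 active means growth inhibition of the mutant yeast at or above 50%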;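 further: temperature-sensitive mutant grown at 25 °C; plate controls were DMSO-treated mutant yeast for no effect and medium wells lacking yeast for full effect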
NLRP3 yeast inh = NALP3 inflammasome inhibitors in reconstituted yeast, primary screen, luminescence, uHTS. Yeast reconstituted NLRP3/ASC/caspase-1, beta-gal luminescence, 24 h. inhibition, % at 10 µM. 330,000 tested, 0.39% active;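 active means inhibition of 50% or more; inactive means inhibition below 50%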;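 further: plate controls were induced DMSO wells for no effect and uninduced yeast grown without galactose for full effect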
TIM10 inh = growth inhibitors of isogenic TIM10 control yeast, primary screen, counter-screen for tim10-1 yeast inhibitor project, luminescence, uHTS; 330,000 tested, 1.4% active; S. cerevisiae TIM10 strain growth, BacTiter-Glo luminescence, 24 h; inhibition, % at 10 µM; AID 463195, 2010;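 active means inhibition of 40% or more at the single tested concentration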;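 further: wild-type TIM10 isogenic control strain grown at permissive 25 °C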
tim10-1 inh = growth inhibitors of tim10-1 mutant yeast, primary screen, luminescence, uHTS; S. cerevisiae tim10-1 ts strain growth, BacTiter-Glo, 24 h; inhibition, % at 20 µM; 330,000 tested, 2.2% active; AID 463190, 2010;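 active means inhibition of at least 40%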;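 further: mutant grown at 25 °C; 0% = DMSO wells with yeast and 100% = wells holding no yeast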
PfHsp90 yeast 2 = growth inhibition of PfHsp90-expressing yeast, primary screen, antimalarial PfHsp90 inhibitor project, S. cerevisiae, BacTiter-Glo luminescence, single point, set 2; BacTiter-Glo ATP, 48 h; yeast lacking PDR1 and PDR3 efflux regulators; inhibition, % at 9.4 µM; 310,000 tested, 0.32% active; AID 504621, 2011;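 active means every replicate shows inhibition above about 80%, whatever the replicate mean, limit read from the data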;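 further: 0% = DMSO neutral controls and 100% = 20 µM radicicol positive controls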
tim10-1 confirm = growth inhibitors of tim10-1 mutant yeast, confirmation, single concentration, luminescence, S. cerevisiae; shares compounds with tim10-1 inh; AID 463213, 2010; 7,400 tested, 56% active; S. cerevisiae tim10-1 ts strain growth, BacTiter-Glo, 24 h; inhibition, % at 20 µM;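 active means inhibition of yeast growth at or above a set limit in either of two repeat tests at 20 µM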;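 further: tim10-1 mutant grown at permissive 25 °C to find synthetic lethal compounds; 0% = DMSO yeast wells and 100% = medium wells without yeast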
tim10 confirm = growth inhibitors of wild-type TIM10 yeast, confirmation, counter-screen for tim10-1 synthetic lethality project, single concentration, luminescence, S. cerevisiae. shares compounds with TIM10 inh. S. cerevisiae tim10 strain growth, BacTiter-Glo luminescence, 24 h. inhibition, % at 10 µM. 4,600 tested, 63% active. AID 463215, 2010;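 active means inhibition of yeast growth at or above a set limit in either of two replicates at 10 µM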;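 further: this counterscreen used the strain with wild-type TIM10; 0% = yeast with DMSO and 100% = medium wells lacking yeast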
Active calls of the source: *; . = not tested or not shown.

SMILES	tim23-1 inh	NLRP3 yeast inh	TIM10 inh	tim10-1 inh	PfHsp90 yeast 2	tim10-1 confirm	tim10 confirm
CCOC(=O)C1CSc2[nH]c(=O)sc2C1c1ccccc1 (centres undefined)	37	10	21	40	-7	16	.
Cn1ncc(Br)c1NC(=O)c1cc(Cl)cc(Cl)c1	20	4	6	26	-9	.	.
CCOc1ccc(N2C(=O)CC(Sc3n[nH]c(-c4ccccc4)n3)C2=O)cc1 (centres undefined)	23	12	57*	51*	31	53*	36*
O=C(CSc1nnc(-c2ccccn2)n1Cc1ccccc1)NC1CCCC1	15	8	27	25	0	.	.
Cc1ccc(-c2nn(-c3ccccc3)cc2C=O)o1	-40	44	72*	63*	15	64*	70*
CCC1CSC(Nc2ccc(C(=O)/C=C/c3cccc(C)c3)cc2)=N1 (centres undefined)	-3	-29	62*	57*	-14	44*	62*
O=C(CN1C(=O)NC2(CCCC2)C1=O)NCCc1ccc(F)cc1	8	6	-6	9	31	.	.
Cc1ccc(C(c2nnnn2CCc2ccccc2)N2CCC(C)CC2)cc1 (centres undefined)	44	9	47*	45*	0	36*	-4
COc1ccc2nc(NC(=O)CN(c3ccc(C)cc3)S(=O)(=O)c3c(C)nn(C)c3C)sc2c1	40	-2	41*	45*	.	31*	44*
CCOC(=O)c1c(N)sc(C(O)(C(F)(F)F)C(F)(F)F)c1-c1ccc(F)cc1	41	-27	41*	43*	-74	20	21
O=C1NC(=O)/C(=C\c2ccccc2OCc2ccccc2)S1	46	32	43*	45*	0	33*	29
Cc1ccc2c(c1)/C(=C/c1ccccc1)C(=O)N2	24	25	49*	55*	-99	39*	62*
N#Cc1sc2nc(C3CC3)cc(-c3ccc(Cl)cc3)c2c1N	40	17	44*	43*	-9	36*	-6
CC(/C=N/n1c(-c2ccccc2)n[nH]c1=S)=C\c1ccco1	48	21	44*	42*	-21	13	41*
COc1ccc2nc(-c3ccccc3)nc(SC)c2c1	.	.	.	.	12	.	.
CCOc1ccc(CSCCNC(=S)Nc2ccccc2)cc1	45	48	47*	42*	-8	20	-40
CCNC(=O)C1CCCc2c1[nH]c1ccc(Cl)cc21 (centres undefined)	-13	31	4	34	-20	.	.
O=C(Cn1cc(S(=O)(=O)Cc2cccc(F)c2)c2ccccc21)N1CCOCC1	-14	12	0	-14	3	.	.
Fc1ccccc1CNC(=S)Nc1cccc(C(F)(F)F)c1	47	12	43*	47*	-60	46*	2
FC(F)Sc1ccc(NC(=S)NC(c2ccccc2)c2ccccc2)cc1	1	11	12	8	-21	.	.
COc1ccccc1N=c1oc2cc(O)ccc2cc1C(N)=O	45	22	40*	47*	97*	48*	33*
COC(=O)c1ccccc1NC(=S)NC(=O)COc1ccc(C)cc1	3	12	9	-2	-23	.	.
CCC(=O)Nc1cccc(C(=O)/C=C/c2cccs2)c1	35	15	42*	46*	-7	24	18
COC(=O)C1C(c2ccccc2)C=CC(c2ccccc2)C1C(=O)O (centres undefined)	4	-2	1	-4	-16	.	.
CCOc1ccc(CC(=O)N/N=C(\C)c2cccnc2)cc1	-8	11	-8	-6	2	.	.
SMILES	tim23-1 inh	NLRP3 yeast inh	TIM10 inh	tim10-1 inh	PfHsp90 yeast 2	tim10-1 confirm	tim10 confirm
O=[N+]([O-])c1ccc(S(=O)(=O)c2ccccc2)nc1	47	-32	60*	64*	9	58*	52*
CC(C)c1cc(C(=O)Nc2cccc(Cl)c2)no1	24	43	19	20	14	.	.
Cc1cccc(-c2noc(CNC(=O)c3ccc4c(c3)OCO4)n2)c1	10	21	6	-41	18	.	.
S=C(NCc1ccccc1)NNc1ccccc1	8	23	-3	8	13	.	.
Cc1ccccc1C(=O)NCc1nnc(SCC(=O)N2c3ccccc3Sc3ccccc32)n1C	14	10	28	19	-8	.	.
O=C(c1ccco1)N1CCn2cccc2C1c1ccccc1 (centres undefined)	11	-74	5	0	.	.	.
Cc1c(NS(=O)(=O)c2cccc(C(=O)N3CCC(C(N)=O)CC3)c2)c(=O)n(-c2ccccc2)n1C	-10	-3	-9	-4	.	.	.
O=C(Nc1nc2ccccc2s1)c1c(F)cccc1Cl	28	5	12	5	-42	.	.
COc1ccc(C(=O)/C(=C\c2ccco2)N2C=CC=CC2=C(C#N)C#N)cc1	31	16	59*	53*	13	41*	53*
Cc1ccc(CN(C)C(=O)c2ccc(S(=O)(=O)N3CCCCCC3)cc2)o1	27	18	2	25	13	.	.
O=C(COC(=O)c1ccccc1C(=O)c1ccccc1)Nc1ccc(SC(F)F)cc1	39	24	40	41*	-26	31*	.
COc1cccc(/C=c2\sc3nc(-c4cccs4)nn3c2=O)c1OC	37	-12	51*	42*	0	33*	1
C[C@H]1CC[C@H]2C(=O)N3[C@H](c4ccccc4Br)[C@@H](C)CC[C@H]3C(=O)N2[C@@H]1c1ccccc1Br	47	1	44*	41*	.	33*	41*
COc1ccc(S(=O)(=O)n2nc(OC(=O)c3cccs3)cc2N)cc1	40	-18	44*	45*	16	31*	52*
O=P(O)(C(O)c1ccccc1)C(O)c1ccccc1 (centres undefined)	8	9	1	8	-7	.	.
O=C(NC(=S)Nc1ccccc1Cl)c1csnn1	31	-16	19	10	8	.	.
CC(C)(C)NC(=S)NC(=O)C12CCC3CC(CC(C3)C1)C2	34	28	49*	44*	-3	32*	36*
C#CCn1c(=NC(=O)CN2C(=O)CCC2=O)sc2cc(S(N)(=O)=O)ccc21	-3	3	3	11	-1	.	.
